# Screening data (PubChem BioAssay)
# The list is not random: actives were taken first. Their share in the collection is about 7.8%.
# VACV mCherry inh: inhibitors of vaccinia virus infection (mCherry reporter signal); Vaccinia virus mCherry reporter infection, fluorescence; Potency, µM (titrated, usually from 36.5 µM), for inactives: at the top dose activity change, negative = inhibition, actives largely listed as inhibitors; actives 0.63% (n = 310,000); calls by dose curve; tested in A549 cells; note: potency is the fitted concentration of half-maximal effect; nearly all actives have a fitted effect of over 35% in size
# MARV entry inh: Marburg virus entry inhibition | Marburg virus pseudotyped entry inhibition, cell reporter | Potency, µM (top dose mostly 37.8 µM), for the others: top-dose activity change, negative = inhibition, actives largely listed as inhibitors | actives 1.8% (n = 300,000) | AID 540276; calls by dose curve; tested in HEK293 cells; note: potency is the fitted concentration of half-maximal effect
# VACV Venus inh: inhibitors of vaccinia virus (Venus reporter) | Potency, µM (doses to about 36.5 µM), inactives show at the top dose activity change, negative = inhibition, hits mostly inhibitors | actives 0.46% (n = 330,000) | Vaccinia virus Venus reporter expression, fluorescence; calls by dose curve; tested in A549 cells; note: potency is the fitted concentration of half-maximal effect; nearly all actives have a fitted effect of over 30% in size
# HCV inhibitor: blocks hepatitis C virus. Huh7.5.1 HCVcc-Cre infection, luciferase reporter, 44 h. Potency, µM (top dose mostly 41.8 µM), inactives show top-dose activity change, negative = inhibition, usual class: inhibitors. actives 3.4% (n = 340,000). AID 651820; active = well fitted inhibition curve with a large enough effect; inconclusive = small, poorly fitted or top-dose-only effect, or another doubt; inactive = no such curve, though single readings can be large or run the other way; note: potency is the fitted concentration of half-maximal effect
#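 Luciferase read-out (15 sec integration) after a 15 min room-temperature substrate step quantifies HCVcc-Cre infection. Cells, 1,000 per well, had compound added 4 h post-plating, then virus at ~0.5 moi, and were cultured 44 h.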
# HCMV antiviral: human cytomegalovirus inhibition; activity change, negative = inhibition, % at 57.5 µM; HFF cells, HCMV-luciferase reporter, 72 h; active compounds read low; actives 4.5% (n = 410,000); in the data active = activity change below about -60%; inconclusive = no clear call, values can overlap the other calls; inactive = above about -39%
#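 Steps: HFFs plated, 16 h 37C; compounds added; HCMV-luciferase added to MOI 1 PFU/cell; 72 h 37C; OneGlo reagent, 5 min room temperature; luminescence read, normalized to controls.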
# Lassa entry inh: Lassa virus entry inhibition; Lassa virus pseudotype entry inhibition, cell reporter; Potency, µM (top dose mostly 37.9 µM), inactives show top-dose activity change, negative = inhibition, hits mostly inhibitors; actives 1.2% (n = 300,000); calls by dose curve; tested in HEK293 cells; note: potency is the fitted concentration of half-maximal effect; nearly all actives have a fitted effect of over 50% in size
# Active calls of the source: *; i = inactive; ? = inconclusive; . = no result given; ! = not active in a repeat; [ ] = remark or other dose. % is set by controls: 0 for no effect and ±100 for the full control effect.
SMILES,VACV mCherry inh,MARV entry inh,VACV Venus inh,HCV inhibitor,HCMV antiviral,Lassa entry inh
Fc1ccc(Nc2nc(-c3cccc(Cl)c3)c3c(n2)-c2ccccc2OC3)cc1,-11.8%,-0.6%[46.1 µM],-5.4%,.,-14.3,15.5%[46.1 µM]
O=C(CCl)N1CCN(S(=O)(=O)Cc2ccccc2)CC1,.,.,.,?,-76.2*,.
Cc1ccc(N(C)C(=O)c2cc(S(=O)(=O)N3CCOCC3)cn2C)cc1,-9.9%,.,-8.9%,.,-22.0,-0.6%[46.1 µM]
Cc1nn(C)cc1C1C(C#N)=C(N)N(c2ccc(F)c([N+](=O)[O-])c2)C2=C1C(=O)CCC2 (stereo not given),10µM*,-10.7%,?,12.7%,2.0,20.9%
CCOc1ccc(NC(=O)CSc2nc3ccsc3c(=O)n2C(C)CC)cc1 (stereo not given),-11.5%,.,-8.7%,.,3.8,-4.8%[46.1 µM]
CCCCc1ccc(C2C3=C(CC(C)(C)CC3=O)NC3=C2C(=O)c2ccccc23)cc1 (stereo not given),-29.6%,?,?,12.6µM*,-86.0*,?
O=C1NC2C(O)C(O)C(O)C(O)C2c2cc3c(c(O)c21)OCO3 (stereo not given),2.24µM*,?,0.282µM*,?,-97.7*,0.141µM*
CC(Nc1nc(-c2ccc3c(c2)NC(=O)CO3)cs1)c1ccccc1 (stereo not given),-25.9%,?,-23.8%,11.2µM*,?,-14.3%
CCOC(=O)c1c(C)[nH]c(C)c1S(=O)(=O)N(C)CC(=O)N1CCN(c2ccccc2OC)CC1,-17.2%,.,-18.2%,.,-4.9,9.4%[46.1 µM]
COc1ccc(OC)c(S(=O)(=O)N2CCC(C(=O)Nc3cc(C)ccc3C)CC2)c1,-14.4%,?,-13.0%,-15.0%,-93.1*,?
CCc1ccc(/C=C2\SC(=S)N(CCC(=O)NCCCN3CCOCC3)C2=O)cc1,-28.9%,?,-11.5%,-24.1%,-74.0*,4.1%[46.1 µM]
Cc1nc(N)sc1-c1csc(Nc2ccc(S(N)(=O)=O)cc2)n1,.,.,.,10µM*,-15.1,.
COc1ccc(-c2oc3ncnc(NCCCN4CCOCC4)c3c2-c2ccc(OC)cc2)cc1,.,?,.,2.82µM*,?,-32.2%
O=C(c1ccc(CS(=O)c2ccccc2Cl)o1)N1CCN(C2CCCCC2)CC1 (stereo not given),-19.2%,.,-21.2%,.,-100.6*,.
FC(F)(F)c1ccccc1NC(=S)N1CCc2ccccc2C1,.,?,.,-27.9%,-26.8,?
CC1=C/C(=C\c2ccc(N(C)C)cc2)c2ccccc21,-20.8%,.,-16.0%,.,.,.
Cc1cc(C(=O)CSc2n[nH]c(N)n2)c(C)n1-c1ccc(F)cc1,.,?,.,-27.5%,?,-11.3%
C/C(=N\Nc1nncc2ccccc12)c1ccc(C(C)(C)C)cc1,-6.0%,?,2.3%,2.51µM*,.,?
O=C(NC1CCN(C(=O)NC2CCCCC2)CC1)c1ccco1,i,?,-20.2%,22.6%,-106.7*,28.9%
COc1ccccc1NC(=O)CSc1nc2c(oc3ccccc32)c(=O)n1-c1ccccc1F,-13.9%,-10.2%[46.1 µM],-2.7%,.,22.5,.
O=C(NC1CCCCCCC1)c1ccco1,.,?,.,-0.8%,44.3,20.0%
COC(=O)c1c(N)sc(C(=O)NCCc2ccccc2)c1C,i,5.01µM*,-16.2%,?,?,?
CC1=NNC(=O)/C1=C\c1cn(-c2ccccc2)nc1-c1ccc(F)cc1,10µM*,8.91µM*,10µM*,4.47µM*,.,?
COc1cc(/C(C)=N\NC(=O)CSc2nc3ccccc3n2C)ccc1O,?,?,-21.6%,-24.6%,-13.0,?
CCn1c(SCC(=O)N2c3ccccc3Sc3ccccc32)nc2c1c(=O)n(C)c(=O)n2C,.,?,.,?,-9.1,?
SMILES,VACV mCherry inh,MARV entry inh,VACV Venus inh,HCV inhibitor,HCMV antiviral,Lassa entry inh
CC[C@H]1OC(=O)[C@H](C)C(=O)[C@H](C)[C@@H](O[C@@H]2O[C@H](C)C[C@H](N(C)C)[C@H]2O)[C@](C)(OC)C[C@@H](C)C(=O)[C@H](C)[C@H]2N(CCCCn3cnc(-c4cccnc4)c3)C(=O)O[C@]12C,-14.0%,.,-8.2%,.,.,.
Fc1ccc(NC(=S)NN=Cc2ccccc2Cl)cc1,-24.8%,?,-1.5%,-27.5%,-16.4,-10.3%[46.1 µM]
CCN(C(=O)Nc1cn(CC(C)C)c(=O)c2ccccc12)c1cc(C)ccc1C,0.8%,.,-1.3%,.,-3.4,-0.8%[46.1 µM]
COc1ccc(-c2nc(C)sc2CC(=O)O)cc1,-20.8%,?,-17.5%,13.7%,-82.5*,-1.3%
O=C(Nc1ccc(OC(F)(F)F)cc1)C1CCCN(C(=O)c2ccc(Cl)cc2)C1 (stereo not given),.,.,.,7.94µM*,-38.5,.
Cc1cc(C(=O)Nc2cccc(-c3nc(CNC(=O)c4sc(C)nc4C)c(C)o3)c2)c(C)o1,i,.,-18.5%,.,.,.
COc1ccc(OC)c(S(=O)(=O)N2CCC(C(=O)Nc3cccc(C)c3)CC2)c1,-28.3%,-26.6%,-23.4%,-14.1%,-61.1*,3.4%
COc1ccc2ccccc2c1C1NC(=O)c2ccccc2N1 (stereo not given),?,-9.3%,5.62µM*,2.3%,-15.6,?
Clc1ccc(CNc2ncnc3[nH]ncc23)cc1Cl,11.2µM*,3.98µM*,10µM*,-18.7%,-33.5,7.08µM*
CCOc1ccc(Cc2onc3c2C(=O)CC(C)(C)C3)cc1OCC,-16.2%,-15.3%[46.1 µM],-4.6%,?,24.7,-34.2%
Cc1ccc(-c2csc3ncnc(NCCC(=O)O)c23)cc1,i,12.9%[46.1 µM],-11.3%,6.0%,-21.8,26.5%[46.1 µM]
CCCCNC(=O)CCCn1c(=O)c2ccccc2n(CC(=O)Nc2ccccc2OCC)c1=O,?,1.7%[46.1 µM],?,.,9.6,-11.4%[46.1 µM]
Cc1ccc2c(c1)N(C(=O)CCC(=O)N1CCN(c3cccc(C)c3C)CC1)CCO2,?,.,?,10µM*,?,.
Cn1c(=O)c2cc(NC(=O)NCCc3cccs3)ccc2n1Cc1ccccc1,1.0%,.,0.9%,.,-76.8*,.
O=C1c2cccc3cccc(c23)C(=O)N1c1nccs1,.,?,.,14.9%,-22.2,11.4%
CCOc1ccc(-c2cc(C(=O)NC(C)c3ccccc3)c3ccccc3n2)cc1 (stereo not given),-18.5%,.,-12.4%,.,-10.6,-2.0%[46.1 µM]
COc1ccc(C2CC(=O)c3cnc(Nc4cc(C)cc(C)c4)nc3C2)cc1 (stereo not given),.,-11.5%,.,-27.1%,-13.7,0.461µM*
CN(C)S(=O)(=O)c1ccc(Cl)c(NC(=O)C2CCN(S(=O)(=O)c3cccs3)CC2)c1,.,.,.,?,-66.4*,.
Cc1ccccc1CNC(=O)c1ccc2sc([C@H]3C[C@H](O)[C@@H](CO)O3)nc2c1,5.5%,.,-2.2%,.,67.6,.
